# Source: PubChem (National Center for Advancing Translational Sciences (NCATS))
# DT40 TDP1 CPT – qHTS for Inhibitors of human tyrosyl-DNA phosphodiesterase 1 (TDP1): qHTS in cells in presence of CPT. Potency, µM (titrated, usually from 46.2 µM), inactives show at the top dose activity change, negative = growth inhibition, actives largely listed as inhibitors. AID 686979, 2013. chicken DT40 Tdp1-/-;hTDP1 cells + 20 nM CPT, ATP luminescence, 48 h. 420,000 compounds, 12% hits; note: potency is the fitted concentration of half-maximal effect; nearly all actives have a fitted effect of over 55% in size
#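 Chicken DT40 Tdp1-/- cells stably complemented with human TDP1 were seeded at 400 cells/well in medium containing 20 nM camptothecin, exposed to pin-transferred compounds, and grown at 37 °C for at least 48 hr. Viability was read as ATP luminescence.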
# TDP1 cell noCPT – qHTS for Inhibitors of human tyrosyl-DNA phosphodiesterase 1 (TDP1): qHTS in cells in absence of CPT; DT40 Tdp1-/- hTDP1 cells, no CPT, ATP luminescence, 48 h; Potency, µM (series often up to 46.2 µM), without a hit: at the highest dose activity change, negative = growth inhibition, actives largely listed as inhibitors; AID 686978, 2013; 420,000 compounds, 15% hits; note: potency is the fitted concentration of half-maximal effect; nearly all actives have a fitted effect of over 55% in size
#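 Luminescent ATP content (CellTiter-Glo) served as the growth readout. Knockout chicken DT40 cells expressing human TDP1 were exposed to compounds without camptothecin for a minimum 48 hr at 37 °C.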
# HT1080 IDH1KD tx – qHTS for induction of synthetic lethality in tumor cells producing 2HG: qHTS for the HT-1080-IDH1KD cell line | AID 686971, 2013 | Potency, µM (series often up to 46.1 µM), for the others: top-dose activity, negative = toxicity, usual class: cytotoxic | HT-1080 IDH1 knockdown viability, ATP luminescence, 48 h | 360,000 compounds, 2% hits;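 note: potency is the fitted concentration of half-maximal effect; 0% = DMSO wells and -100% = cell-free medium wells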
#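 Using the IDH1-knockdown HT-1080 line run in the same batch and compound series as the NT line, viability after 48 h at 37 °C was determined by CellTiter-Glo luminescence and expressed as % activity.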
# HT1080NT lethal – qHTS for induction of synthetic lethality in tumor cells producing 2HG: qHTS for the HT-1080-NT fibrosarcoma cell line; 360,000 compounds, 1.6% hits; AID 686970, 2013; HT-1080-NT fibrosarcoma viability, CellTiter-Glo ATP luminescence, 48 h; Potency, µM (top dose mostly 46.1 µM), without a hit: top-dose activity, negative = less viability, usual class: cytotoxic;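 note: NT is the 2HG producing partner of a matched IDH1 knockdown line; potency is the fitted concentration of half-maximal effect; 0% = DMSO-treated cells and -100% = media-only wells without cells; nearly all actives have a fitted effect of over 55% in size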
#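 750 cells/well, RPMI + 5% FBS; 2 h settle, compound pin-transfer, 48 h at 37 degrees C. CellTiter-Glo 10 min RT, luminescence. Normalized to DMSO and media-only wells.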
# IL1B secr inh – qHTS for Inhibitors of Inflammasome Signaling: IL-1-beta AlphaLISA Primary Screen. THP-1 LPS/ATP IL-1B secretion, AlphaLISA, 16 h; hits give low values. 360,000 compounds, 4.7% hits. activity change, % at 57.5 µM; in the data active = activity change below about -50%; inconclusive = mostly about -30% to -49%
#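 Secreted IL-1B measured by AlphaLISA bead assay after 16 h compound exposure of THP-1 cells; compounds (final up to 57.5 uM) added 1 h before LPS (250 ng/mL) and ATP (1.25 mM) stimulation; lower signal means less secretion.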
# Numbers without * were called inactive; u = inconclusive; x = no result given; [ ] = dose if it differs, or a comment. Hits are enriched below; roughly 19% of the tested compounds scored in any of these assays. Unless noted, calls come from the whole dose curve; as a rule, active = well fitted curve in the direction sought with a large enough effect; inconclusive = small, poorly fitted or top-dose-only effect, or another doubt; inactive = no such curve, though single readings can be large; an effect the other way counts as inactive or inconclusive. Unless noted, % is set by controls: 0 for no effect and ±100 for the full control effect.
SMILES,DT40 TDP1 CPT,TDP1 cell noCPT,HT1080 IDH1KD tx,HT1080NT lethal,IL1B secr inh
Cc1ccc(-c2nn(CC(=O)NCC3CCCO3)c(=O)c3ccccc23)cc1 (stereo unspecified),-6%,-13%,-3%,6%,-12
CC(C)(C)OC(=O)N(CCc1ccccc1)Cc1ccccc1OCc1cccc(NC(=O)/C=C/c2ccccc2)c1,9.2µM*,7.3µM*,14%,5%,-20
Cc1ccc(C(=O)Nc2ccc(S(=O)(=O)Nc3ncccn3)cc2)cc1[N+](=O)[O-],-2%,-6%,-1%,-7%,17
Cc1cccc(NC(=O)c2ccc(Cl)c(S(=O)(=O)N3CCc4ccccc43)c2)n1,23µM*,u,u,-20%,-13
CC(=O)Nc1ccc(C(=O)NNC(=O)c2csc(N3CCOCC3)n2)cc1,u,7.3µM*,0%,0%,-28
C=C(C)C1CC=C(C)/C(=N/NC(=O)COc2cccc3ccccc23)C1 (stereo unspecified),-10%,-24%,8%,3%,-13
CC(C)C[C@H](NC(=O)c1nc[nH]c1C(=O)NCCCCCNC(=O)OC(C)(C)C)C(=O)OC(C)(C)C,u,18µM*,u,u,-3
O=C1c2[nH]nc(-c3ccccc3O)c2C(c2ccc(F)cc2)N1Cc1ccco1 (stereo unspecified),18µM*,16µM*,u,u,-20
CCOc1ccc(CCNC(=O)c2ccc(OCc3c(C)noc3C)cc2)cc1OCC,26µM*,21µM*,-9%,u,2
CCOc1ccc(OCC(=O)N2CCN(S(=O)(=O)c3ccccc3)CC2)cc1,-26%,-20%,3%,8%,-26
CCCNS(=O)(=O)c1ccc2nc(NC(=O)c3ccc(F)cc3)sc2c1,8.2µM*,21µM*,x,x,x
Cc1ccc2[nH]c3c(NCc4ccccc4)ncnc3c2c1,21µM*,16µM*,-23%,-16%,-2
Cc1cc(Cl)nc(Cl)c1C(=O)NCc1ccc(Cl)cc1,-17%,2%,15%,8%,6
COCCN(C(=S)Nc1cccc(C)c1)C(C)c1cccnc1 (stereo unspecified),4%,0%,25%,22%,7
Cc1ccnc2c(O)cccc12,1.3µM*,0.89µM*,x,x,x
COc1cc(OC)cc(C(=O)NCC(=O)OCC(=O)c2ccc3c(c2)-c2ccccc2C3)c1,16%,3%,-1%,1%,-1
Cn1c(=O)cc(OCC(=O)NCc2cccs2)c2ccccc21,-17%,-19%,-9%,5%,-2
Cc1cc(C([O-])=C(C(=S)Nc2ccc(F)cc2)[n+]2ccccc2)c(C)n1-c1ccc(F)cc1,26µM*,21µM*,-2%,-1%,-19
CNCCCCOc1ccc(C(C)(C)C)cc1Cl,u,u,-1%,-23%,-55*
CC(C)[C@H](NC(=O)c1ccccc1)C(=O)OCC(=O)NCc1ccc2c(c1)OCO2,28%,u,-5%,-2%,1
O=C(NCc1ccccc1)c1ccc(CS(=O)(=O)c2ccccc2)o1,2.6µM*,16µM*,4%,1%,-3
CCCCCCN1CC(O)=C(c2ccccc2)C1=N,-4%,-1%,12%,10%,10
O=c1[nH]c2cc3c(cc2cc1C(c1nnnn1Cc1ccccc1)N1CCCc2ccccc21)OCO3 (stereo unspecified),21µM*,23µM*,u,-27%[9.24 µM],28
Cc1ccnc(NS(=O)(=O)c2ccc(NS(C)(=O)=O)cc2)n1,-1%,27%,7%,10%,0
COc1cccc(OC)c1Nc1nc(C)nc2c1nnn2Cc1ccccc1Cl,0%,-3%,12%,5%,9
SMILES,DT40 TDP1 CPT,TDP1 cell noCPT,HT1080 IDH1KD tx,HT1080NT lethal,IL1B secr inh
CCCCCN1C(C(=O)c2ccccc2)=C(NC(=O)c2ccc(OC)c(OC)c2)c2ccccc2S1(=O)=O,21µM*,16µM*,x,x,x
COc1ccc(C(c2nnnn2Cc2ccc(F)cc2)N2CCN(c3ccccc3)CC2)cc1 (stereo unspecified),u,u,-15%,-8%,-20
CC(Oc1ccc(F)cc1)C(=O)NN (stereo unspecified),-27%,-14%,17%,13%,6
O=C(c1csnn1)N1CCC2(CC1)CCN(c1ccccc1)CC2,11%,u,x,x,x
O=C(Cn1c(SCc2ccc(F)cc2)nc2cccnc21)Nc1ccccc1F,u,26µM*,x,x,x
Cc1cc(C(=O)C(C)OC(=O)c2ccc(NC(=O)CC#N)cc2)c(C)n1-c1ccc(OC(F)F)cc1 (stereo unspecified),23µM*,12µM*,26µM*,-19%,u
CCc1ccc(S(=O)(=O)c2nnn3c2nc(N2CCCC2)c2sccc23)cc1,-15%,-2%,x,x,x
CC(=O)c1ccc(S(=O)(=O)N2CCN(c3nc(-c4ccccc4)nc4ccccc34)CC2)cc1,-17%,u,x,x,x
Cc1sc(NC(=O)c2ccco2)c(C(c2cccnc2)N2CCN(c3ccc(F)cc3)CC2)c1C (stereo unspecified),1.8µM*,5.8µM*,u,u,u
COc1ccc(OC)c(N(CC(=O)Nc2cccnc2)S(=O)(=O)c2ccccc2)c1,u,u,3.3µM*,6.5µM*,73
O=C1C=C(NCc2ccncc2)CC(c2ccccc2)C1 (stereo unspecified),-14%,-15%,-1%,-2%,-1
O=C(CN1C(=O)NC2(CCc3ccccc32)C1=O)c1ccc(Cl)cc1 (stereo unspecified),-8%,u,-8%,-12%,-7
COc1ccc(CC(=O)N2CCN(C(=O)Cc3ccc(OC)c(OC)c3)CC2)cc1OC,1%,-13%,3%,6%,13
O=C(Cn1ncc2c3ccccc3n(Cc3ccccc3F)c2c1=O)NC1CC1,-7%,1%,u,24%,-16
O=C(c1ccc(S(=O)(=O)N2CCCC2)cc1)N1CCCCCC1,-25%,21%,4%,3%,0
COC(=O)N/N=C/c1cc(Cl)cc(Cl)c1OCc1ccccc1,18µM*,u,-1%,0%,-1
COc1ccc(C2c3ccc4ccccc4c3Oc3ncn(CCN4CCOCC4)c(=N)c32)cc1OC (stereo unspecified),18µM*,15µM*,-27%,-14%,-52*
CC(C)C[C@H](NC(=O)c1nc[nH]c1C(=O)NCC(=O)OC(C)(C)C)C(=O)OCc1ccccc1,u,u,0%,1%,32
